# Hits are enriched below; roughly 1.5% of the tested compounds scored in any of these assays.
# BAP1 block: blocks human BAP1 ubiquitin-AMC hydrolysis; AID 436; Q92560; 72,000 tested, 0.48% active; recombinant BAP1, Ub-AMC hydrolysis fluorescence kinetic; active compounds read low; calls only at 20 µM;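 active = activity remaining at or below 50% of control, provided the compound also passes the data quality filters; inactive = the rest, including low values that fail the filters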;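 also: 100% = DMSO wells rate and 0% = substrate alone blank rate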
# Target sequence (Q92560 whole entry, looked up): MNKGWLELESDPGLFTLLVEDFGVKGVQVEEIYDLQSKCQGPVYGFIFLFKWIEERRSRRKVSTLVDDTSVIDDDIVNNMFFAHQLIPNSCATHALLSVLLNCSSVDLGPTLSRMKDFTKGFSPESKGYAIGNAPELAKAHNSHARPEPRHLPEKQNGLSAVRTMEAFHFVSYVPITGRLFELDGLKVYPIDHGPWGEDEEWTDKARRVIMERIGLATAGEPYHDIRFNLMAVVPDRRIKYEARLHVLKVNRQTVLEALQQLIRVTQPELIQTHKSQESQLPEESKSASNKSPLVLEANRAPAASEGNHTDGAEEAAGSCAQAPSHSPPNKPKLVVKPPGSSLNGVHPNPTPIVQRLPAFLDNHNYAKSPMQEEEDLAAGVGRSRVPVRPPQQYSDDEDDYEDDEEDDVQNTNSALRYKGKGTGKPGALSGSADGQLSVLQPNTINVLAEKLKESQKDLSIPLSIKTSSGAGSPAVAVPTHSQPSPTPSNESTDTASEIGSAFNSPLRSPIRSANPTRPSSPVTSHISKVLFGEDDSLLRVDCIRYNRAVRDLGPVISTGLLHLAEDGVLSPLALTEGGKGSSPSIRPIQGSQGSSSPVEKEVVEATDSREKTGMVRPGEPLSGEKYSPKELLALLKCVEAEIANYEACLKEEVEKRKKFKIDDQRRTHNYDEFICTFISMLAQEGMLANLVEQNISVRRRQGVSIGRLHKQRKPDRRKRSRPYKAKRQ
# PLAP activator: human PLAP activation. purified PLAP enzyme, luminescent substrate read-out; active compounds read high. AID 696. activation fold at 20 µM. 96,000 tested, 1.2% active; in the data active = activation fold above about 2
# sEH inhibitor: inhibitors of human soluble epoxide hydrolase; P34913; recombinant human sEH enzymatic activity assay; inhibition, % at 2 µM; 91,000 tested, 0.34% active; in the data active = inhibition above about 80%
# sEH activator: soluble epoxide hydrolase (human) activation | activation, % at 2 µM | AID 717 | purified human sEH enzymatic activity, activator screen | P34913 | 91,000 tested, 0.04% active; in the data active = activation above about 37%
# * hit, by the source's call; i = inactive; nt = no result given.
SMILES,BAP1 block,PLAP activator,sEH inhibitor,sEH activator
Cc1ccc2nc(-c3ccc(C)c(NC(=O)c4cccc(Cl)c4)c3)oc2c1,i,nt,nt,nt
CN(C)CCNc1oc(COc2ccc(Cl)cc2Cl)nc1C#N,nt,2*,8.8,-7.7
Cc1cc(Nc2ccc(N3CCC(C)CC3)cc2)n2ncnc2n1,i,2*,-1.2,-0.9
CCN(CC)S(=O)(=O)c1cccc(C(=O)N[C@H](C(=O)O)C(C)C)c1,nt,1.2,5.0,-10.3
O=C(N[C@@H](Cc1ccccc1)C(=O)NC1CCCCC1)c1ccco1,nt,1.1,49.3,-50.2
O=C1c2[nH]nc(-c3ccccc3O)c2C(c2ccc(F)cc2)N1Cc1ccco1 (stereo unspecified),i,2.4*,-0.2,-0.2
CCc1cccc(NC(=O)CSCc2cc(=O)[nH][nH]2)c1,nt,2.5*,-24.8,22.0
Cc1csc(NC(=O)c2nc3nc(C)cc(C)n3n2)n1,i,2.1*,nt,nt
O=C(NCCSCc1ccco1)Nc1ccc(Cl)cc1,nt,1,72.5,-72.5
Cc1cc(-n2[nH]c(C)c(C)c2=O)nc(-c2ccccc2O)n1,i,2.5*,nt,nt
Cc1ccc(OC(=O)c2ccc(C)c(S(=O)(=O)N3CCOCC3)c2)c(-n2nc3ccccc3n2)c1,i,nt,nt,nt
O=C(NCC1CCCC(CNC(=O)N2CCc3ccccc32)C1)N1CCc2ccccc21 (stereo unspecified),nt,1.8,92.4*,-92.5
O=C(Nc1ccc2c(c1)N(Cc1ccccc1)C(=O)c1ccccc1S2)NC1CC1,nt,2.1*,1.8,1.3
CCOC(=O)C1=C(CSc2n[nH]c(N)n2)NC(=O)NC1C (stereo unspecified),i,2.4*,4.6,-5.2
CCCc1cc(=O)oc2c(CN3CCCC3)c(O)c(Cl)cc12,i,2.9*,nt,nt
CCOC(=O)C1=C(C(=O)OCC)SC(=C2C(=S)C(C)(C)N(C(=O)CC(C)C)c3ccccc32)S1,i,nt,nt,nt
CCN(CC)C(=O)COc1ccc2oc(C)c(C(=O)OC(C)C)c2c1,i,2.6*,-4.6,3.6
COc1ccc(OC)c(S(=O)(=O)N2CCC(C(=O)Nc3cccc(C)c3)CC2)c1,nt,2.2*,38.3,-39.3
CSc1nc2ccc([N+](=O)[O-])cc2o1,i,nt,nt,nt
N#Cc1ccc(Oc2ccccc2N2C(=O)C3C4C=CC(C4)C3C2=O)cc1 (stereo unspecified),i,nt,nt,nt
c1ccc2[nH]c(SCc3ccc(-c4nnco4)cc3)nc2c1,i,2*,-7.7,7.7
C=CCNc1nc(OC(C(F)(F)F)C(F)(F)F)nc(N2CCCCC2)n1,i,nt,nt,nt
O=C(Nc1ccccc1)N1CCc2ccccc21,nt,nt,15.2,-15.5
Cn1c(=NC(=O)c2cc3ccccc3oc2=O)sc2cc(Cl)ccc21,i,nt,nt,nt
CC1=NNC(=O)C1C(c1ccccc1)C(C#N)C#N (stereo unspecified),nt,2.2*,-1.1,2.1
SMILES,BAP1 block,PLAP activator,sEH inhibitor,sEH activator
CCOc1ccc(OCC)c(NC(=O)C2CCCN(S(=O)(=O)c3c(C)noc3C)C2)c1 (stereo unspecified),i,1.1,nt,nt
CCn1c(-c2cc3ccccc3cc2O)n[nH]c1=S,nt,2.9*,5.5,-7.2
COC1=Cc2c(ccc3ccc(=O)oc23)OC1(C)C,nt,1.1,nt,nt
O=C(Nc1ccc2oc(-c3cccc4ccccc34)nc2c1)c1ncn[nH]1,nt,nt,-4.0,5.3
CC(=O)Oc1ccc2nc(CN3C(=O)c4ccccc4C3=O)oc(=O)c2c1,i,nt,nt,nt
O=C(NCCC1=CCCCC1)c1ccc(F)c(S(=O)(=O)N2CCOCC2)c1,i,1,97.4*,-97.4
CCCCOC(=O)C1=C(C)NC2=C(C(=O)CC(C)(C)C2)C1c1ccc(OC)c(OC)c1OC (stereo unspecified),i,nt,nt,nt
COc1cc(CNC2CCCC2)cc(Cl)c1OCc1ccccc1F,nt,2*,-2.7,2.5
CCCCCCOC(=O)c1ccc(NC(=O)c2cc(OC)c(OC)c(OC)c2Br)cc1,nt,2*,28.4,-29.0
Cc1ccc(Cn2ccc(=O)c(Cc3c(Cl)cccc3Cl)c2C)cc1,nt,1.1,90.2*,-90.4
O=C(NCCSCc1ccco1)Nc1cccc(Cl)c1,i,0.8,80.5*,-80.5
N/C(=N\c1nc2c(c(=O)[nH]1)CCCC2)Nc1ccccc1,i,1.9,5.6,-5.6
CCOc1ccc(OCC)c(NC(=O)C2CCCN(S(=O)(=O)c3c(C)n[nH]c3C)C2)c1 (stereo unspecified),i,2*,nt,nt
CCNC(=S)NNC(=O)c1cc(C2CC2)nc2ccccc12,nt,2.1*,3.2,-2.0
CCn1c(-c2cc(Br)ccc2O)n[nH]c1=S,i,nt,12.2,-10.8
CCCCCCn1c(C)nc2c(c1=O)c1nc3ccccc3nc1n2/N=C/c1ccco1,nt,2*,3.3,-1.4
Oc1ccc(C2Nc3cccc4cccc(c34)N2)cc1O,i,nt,nt,nt
